In ChEMBL document CHEMBL4513216, “Probing the Open Global Health Chemical Diversity Library for Multistage-Active Starting Points for Next-Generation Antimalarials” (ACS Infect Dis, 2020):
The campaign covered roughly 69,000 compounds. About 8,600 (12%) showed an effect of 50% or more. The full list was thinned out, with strong results kept by preference.

test system: Plasmodium berghei; assay: Screen against P. berghei liver stage (PbLuc), transformed with Luciferase, at 10uM; assay type: functional, HepG2; conditions: tested at 10 uM

**Q.** How did the INHIBITION turn out when CCn1cnnc1CNC(=O)N1CCC(O)CC1 was run?
**A.** 17.4%

**Q.** With CCNC(=O)[C@@H]1C[C@@H](NC(=O)CSC)CN1Cc1ccncc1 as the compound, how does the INHIBITION read?
**A.** 29.6%

**Q.** With Cc1cc(N2CCCN(C(=O)Cc3cc(F)cc(F)c3)CC2)ccn1 as the compound, how does the INHIBITION read?
**A.** 28.7%

**Q.** With COc1ccc2c(c1)C(C(=O)N(C)CCn1ccnc1C)CC(=O)N2 (stereo not drawn) as the compound, how does the INHIBITION read?
**A.** 13.7%

**Q.** With Cc1c(C(=O)N2CCCC(n3cncn3)C2)cnn1C (stereo not drawn) as the compound, how does the INHIBITION read?
**A.** 1.75%

**Q.** Which INHIBITION does the source give for CC(=O)c1ccc(N2CCCC(CO)(Cc3ccccc3C)C2)nc1 (stereo not drawn) here?
**A.** 75.6%

**Q.** Which INHIBITION does the source give for COc1ccnc(N2C[C@H]3CC[C@@H](C2)N(CC2CCC2)C3=O)n1 here?
**A.** 32.1%

**Q.** How did the INHIBITION turn out when Cc1ncnc2c1CCN(Cc1ccccn1)CC2 was run?
**A.** -64.8%

**Q.** With Cc1occc1C(=O)N1CCc2c(CNc3ncccn3)cncc2C1 as the compound, how does the INHIBITION read?
**A.** 4.27%

**Q.** For COc1cc(C(C)=O)ccc1OCC(=O)c1cccn1C, which INHIBITION is on record?
**A.** 41.3%

**Q.** How did the INHIBITION turn out when CC1N(C)C(=O)COC12CCN(Cc1nccs1)CC2 (stereo not drawn) was run?
**A.** 69.7%

**Q.** Cc1nc(C(=O)N2CCOC(Cc3ccc(F)cc3)C2)co1 (stereo not drawn) was tested. Which INHIBITION did it give?
**A.** -23.4%

**Q.** Which INHIBITION does the source give for Cc1nc(CCN)cc(N2CCCN(C(=O)c3ccco3)CC2)n1 here?
**A.** 50.3%

**Q.** O=C(CN1CCCC1c1nc(-c2ccccc2)no1)N1CCOCC1 (stereo not drawn) was tested. Which INHIBITION did it give?
**A.** -21.8%

**Q.** CCOCC(=O)N1C[C@@H]2CCN(c3cnccn3)C[C@@H]2C1 was tested. Which INHIBITION did it give?
**A.** 32.1%

**Q.** CC[C@H]1COCCN1C(=O)CCCn1nnc(-c2ccc(F)cc2)n1 was tested. Which INHIBITION did it give?
**A.** 35%

**Q.** Which INHIBITION does the source give for CC(=O)N1CC(C(=O)Nc2cccc(OC(F)F)c2)C1 here?
**A.** 26%

**Q.** Cc1ccoc1C(=O)N1C[C@@H](OCC2CCOCC2)[C@H]2OCCC[C@H]21 was tested. Which INHIBITION did it give?
**A.** 57.1%

**Q.** Which INHIBITION does the source give for CCNC(=O)[C@@H]1C[C@H](N)CN1c1cc(CC)nc(N(C)C)n1 here?
**A.** -69.6%

**Q.** With CCc1n[nH]c(C2CN(Cc3nnc(C4CC4)o3)CCO2)n1 (stereo not drawn) as the compound, how does the INHIBITION read?
**A.** 13.3%

**Q.** Which INHIBITION does the source give for O=C(NCCNc1ncccn1)C1CC(=O)N(CC(F)(F)F)C1 (stereo not drawn) here?
**A.** 19.5%

**Q.** CN(C)S(=O)(=O)N1CCC2(CC1)CC(Oc1ccccn1)CO2 (stereo not drawn) was tested. Which INHIBITION did it give?
**A.** -60.2%

**Q.** COCCOC(=O)N1CC2=CC(C)(C)COc3ccc(OC)c(c32)C1 was tested. Which INHIBITION did it give?
**A.** -3.5%

**Q.** For O=C(c1ccc(F)cc1F)N(CC(F)(F)F)C1CCOCC1, which INHIBITION is on record?
**A.** 3.04%

**Q.** How did the INHIBITION turn out when CS(=O)(=O)N1CCC(Cc2cnc(Br)cn2)CC1 was run?
**A.** 33.2%

**Q.** Which INHIBITION does the source give for Cn1ccnc1CN1CCC(F)(F)C2(CCN(c3cccnc3)C2)C1 (stereo not drawn) here?
**A.** 31.2%

**Q.** With CNC(=O)c1nc(COc2c(C)occc2=O)no1 as the compound, how does the INHIBITION read?
**A.** -11.9%

**Q.** For CC(C)c1nc2c(n1C)CCN(Cc1nc(-c3ccoc3)no1)C2, which INHIBITION is on record?
**A.** 25.6%

**Q.** Cc1nc(NC(=O)OC(C)(C)C)sc1C(=O)O was tested. Which INHIBITION did it give?
**A.** 46.6%

**Q.** How did the INHIBITION turn out when O=C(C1CC1)N1CCC2(CCN2Cc2ccc(F)cc2)C1 (stereo not drawn) was run?
**A.** 9.97%

**Q.** With COCCC(=O)N1CCc2nc(N3CCOCC3)nc(NC(C)C)c2C1 as the compound, how does the INHIBITION read?
**A.** 76.5%

**Q.** For Cc1noc(Cl)c1CCC(=O)N1CCC(Nc2cccnn2)CC1, which INHIBITION is on record?
**A.** -5.07%

**Q.** For CCNC(=O)N1CCC(=Cc2ccccc2)CC1, which INHIBITION is on record?
**A.** 63.3%

**Q.** Which INHIBITION does the source give for Cc1cc(C)cc(OCCC(=O)N2CCOCC2c2ncon2)c1 (stereo not drawn) here?
**A.** 50.4%

**Q.** For OC1(CNCCN2CCCc3ccccc32)CCNC1 (stereo not drawn), which INHIBITION is on record?
**A.** 9.55%

**Q.** For CCCc1nc(CN2CCCC(c3noc(C4CC4)n3)C2)no1 (stereo not drawn), which INHIBITION is on record?
**A.** 4.71%

**Q.** Which INHIBITION does the source give for Cc1ccc(N2CCC(Nc3ccc4nnc(C)n4n3)CC2)nc1 here?
**A.** 58.7%

**Q.** With Cc1cc(S(=O)(=O)NC(C)(C)CN)c(F)cc1F as the compound, how does the INHIBITION read?
**A.** 37.6%

**Q.** For c1cc(-c2ccc3nc(C4CCN(CC5CC5)CC4)nn3c2)ccn1, which INHIBITION is on record?
**A.** 47.9%

**Q.** Which INHIBITION does the source give for CCN1CCC2(CC1)CN(CCO)c1ccccc12 here?
**A.** -7.94%

**Q.** How did the INHIBITION turn out when COc1ccc(-c2cc(C3(O)CCN(C)CC3)on2)cc1 was run?
**A.** 19.3%

**Q.** N#Cc1ccc(N2CCC3(CCC(=O)N3Cc3cccnc3)CC2)nc1 was tested. Which INHIBITION did it give?
**A.** 27.6%

**Q.** With Cc1nn(C)c2cn(CC(=O)N3CCc4ccccc4C3)nc12 as the compound, how does the INHIBITION read?
**A.** 8.49%
